Results from PubChem BioAssay AID1159580 (chemical genetic matrix, 2015).
Among all 5,500 compounds or so, about 2,000 (36%) were called active. Inconclusive results (about 18%) are left out. No stated cut-off is given here; in the data, active means normalized growth mostly below about 0.91 (no sharp cut-off); inconclusive means no clear call, values can overlap the other calls; inactive means mostly above about 0.92. The list shows a part of the results.

Test: chemical genetic growth profiling, strain panel (AID 1159580);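 further: tested at 20 µM; growth read once vehicle control cultures reached saturation at 30 °C; 1 = growth at the plate median or of vehicle wells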
Conditions: growth OD
[1] = S. cerevisiae deletion strains, locus YAL013W, strain DEP1, stronger effect = lower value
[2] = S. cerevisiae deletion strains, locus YBR021W, strain FUR4, stronger effect = lower value
[3] = S. cerevisiae deletion strains, locus YBR229C, strain ROT2, stronger effect = lower value
[4] = S. cerevisiae deletion strains, locus YCL029C, strain bik1, stronger effect = lower value
[5] = S. cerevisiae deletion strains, locus YDL035C, strain GPR1, stronger effect = lower value
[6] = S. cerevisiae deletion strains, locus YDL074C, strain BRE1, stronger effect = lower value
[7] = S. cerevisiae deletion strains, locus YDL101C, strain DUN1, stronger effect = lower value
[8] = S. cerevisiae deletion strains, locus YDL134C, strain PPH21, stronger effect = lower value
[9] = S. cerevisiae deletion strains, locus YDL185W, strain tfp1, stronger effect = lower value
[10] = S. cerevisiae deletion strains, locus YDL192W, strain arf1, stronger effect = lower value
[11] = S. cerevisiae deletion strains, locus YDR101C, strain arx1, stronger effect = lower value
[12] = S. cerevisiae deletion strains, locus YDR150W, strain NUM1, stronger effect = lower value
[13] = S. cerevisiae deletion strains, locus YDR162C, strain NBP2, stronger effect = lower value
[14] = S. cerevisiae deletion strains, locus YDR318W, strain mcm21, stronger effect = lower value
[15] = S. cerevisiae deletion strains, locus YDR388W, stronger effect = lower value
[16] = S. cerevisiae deletion strains, locus YDR502C, strain sam2, stronger effect = lower value
[17] = S. cerevisiae deletion strains, locus YEL061C, strain CIN8, stronger effect = lower value
[18] = S. cerevisiae deletion strains, locus YER110C, stronger effect = lower value
[19] = S. cerevisiae deletion strains, locus YER155C, strain BEM2, stronger effect = lower value
[20] = S. cerevisiae deletion strains, locus YER167W, strain BCK2, stronger effect = lower value
[21] = S. cerevisiae deletion strains, locus YGL078C, strain dbp3, stronger effect = lower value
[22] = S. cerevisiae deletion strains, locus YGL086W, strain mad1, stronger effect = lower value
[23] = S. cerevisiae deletion strains, locus YGL248W, strain PDE1, stronger effect = lower value
[24] = S. cerevisiae deletion strains, locus YGR078C, strain PAC10, stronger effect = lower value
[25] = S. cerevisiae deletion strains, locus YGR135W, strain pre9, stronger effect = lower value
[26] = S. cerevisiae deletion strains, locus YGR229C, strain SMI1, stronger effect = lower value
[27] = S. cerevisiae deletion strains, locus YGR252W, strain gcn5, stronger effect = lower value
[28] = S. cerevisiae deletion strains, locus YHR030C, strain SLT2, stronger effect = lower value
[29] = S. cerevisiae deletion strains, locus YHR079C, strain IRE1 (second series), stronger effect = lower value
[30] = S. cerevisiae deletion strains, locus YHR094C, strain hxt1, stronger effect = lower value
[31] = S. cerevisiae deletion strains, locus YHR129C, strain ARP1, stronger effect = lower value
[32] = S. cerevisiae deletion strains, locus YHR200W, strain rpn10, stronger effect = lower value
[33] = S. cerevisiae deletion strains, locus YIL066C, strain RNR3, stronger effect = lower value
[34] = S. cerevisiae deletion strains, locus YIL073C, strain SPO22, stronger effect = lower value
[35] = S. cerevisiae deletion strains, locus YIL125W, strain kgd1, stronger effect = lower value
[36] = S. cerevisiae deletion strains, locus YIR030C, strain dcg1, stronger effect = lower value
[37] = S. cerevisiae deletion strains, locus YJL095W, strain BCK1, stronger effect = lower value
[38] = S. cerevisiae deletion strains, locus YJL134W, strain LCB3, stronger effect = lower value
[39] = S. cerevisiae deletion strains, locus YJL168C, strain set2, stronger effect = lower value
[40] = S. cerevisiae deletion strains, locus YJL187C, strain SWE1 (second series), stronger effect = lower value
[41] = S. cerevisiae deletion strains, locus YJR043C, strain POL32, stronger effect = lower value
[42] = S. cerevisiae deletion strains, locus YJR075W, strain HOC1, stronger effect = lower value
[43] = S. cerevisiae deletion strains, locus YKL009W, strain mrt4, stronger effect = lower value
[44] = S. cerevisiae deletion strains, locus YKL068W, stronger effect = lower value
[45] = S. cerevisiae deletion strains, locus YKL085W, strain MDH1 (second series), stronger effect = lower value
[46] = S. cerevisiae deletion strains, locus YKL085W, strain MDH1, stronger effect = lower value
[47] = S. cerevisiae deletion strains, locus YKL190W, strain CNB1, stronger effect = lower value
[48] = S. cerevisiae deletion strains, locus YKR001C, strain vps1, stronger effect = lower value
[49] = S. cerevisiae deletion strains, locus YLR039C, strain RIC1, stronger effect = lower value
[50] = S. cerevisiae deletion strains, locus YLR058C, strain SHM2, stronger effect = lower value
[51] = S. cerevisiae deletion strains, locus YLR102C, strain apc9, stronger effect = lower value
[52] = S. cerevisiae deletion strains, locus YLR262C, strain YPT6, stronger effect = lower value
[53] = S. cerevisiae deletion strains, locus YLR268W, strain sec22, stronger effect = lower value
[54] = S. cerevisiae deletion strains, locus YLR330W, strain CHS5, stronger effect = lower value
[55] = S. cerevisiae deletion strains, locus YLR342W, strain FKS1 (second series), stronger effect = lower value
[56] = S. cerevisiae deletion strains, locus YLR371W, strain rom2, stronger effect = lower value
[57] = S. cerevisiae deletion strains, locus YLR418C, strain cdc73, stronger effect = lower value
[58] = S. cerevisiae deletion strains, locus YML016C, strain PPZ1, stronger effect = lower value
[59] = S. cerevisiae deletion strains, locus YML032C, strain rad52, stronger effect = lower value
[60] = S. cerevisiae deletion strains, locus YML124C, strain tub3, stronger effect = lower value
[61] = S. cerevisiae deletion strains, locus YMR078C, strain ctf18, stronger effect = lower value
[62] = S. cerevisiae deletion strains, locus YMR223W, strain ubp8, stronger effect = lower value
[63] = S. cerevisiae deletion strains, locus YMR263W, strain SAP30, stronger effect = lower value
[64] = S. cerevisiae deletion strains, locus YMR307W, strain GAS1, stronger effect = lower value
[65] = S. cerevisiae deletion strains, locus YNL067W, strain RPL9B, stronger effect = lower value
[66] = S. cerevisiae deletion strains, locus YNL128W, strain TEP1, stronger effect = lower value
[67] = S. cerevisiae deletion strains, locus YNL153C, strain GIM3, stronger effect = lower value
[68] = S. cerevisiae deletion strains, locus YNL233W, strain BNI4, stronger effect = lower value
[69] = S. cerevisiae deletion strains, locus YNL250W, strain rad50, stronger effect = lower value
[70] = S. cerevisiae deletion strains, locus YNL271C, strain bni1, stronger effect = lower value
[71] = S. cerevisiae deletion strains, locus YNL298W, strain CLA4, stronger effect = lower value
[72] = S. cerevisiae deletion strains, locus YNL307C, strain MCK1, stronger effect = lower value
[73] = S. cerevisiae deletion strains, locus YNL322C, strain KRE1, stronger effect = lower value
[74] = S. cerevisiae deletion strains, locus YNR052C, strain pop2, stronger effect = lower value
[75] = S. cerevisiae deletion strains, locus YOL006C, strain TOP1, stronger effect = lower value
[76] = S. cerevisiae deletion strains, locus YOL012C, strain htz1
[77] = S. cerevisiae deletion strains, locus YOL147C, strain pex11, stronger effect = lower value
[78] = S. cerevisiae deletion strains, locus YOR061W, strain CKA2, stronger effect = lower value
[79] = S. cerevisiae deletion strains, locus YOR069W, strain VPS5, stronger effect = lower value
[80] = S. cerevisiae deletion strains, locus YOR136W, strain idh2, stronger effect = lower value
[81] = S. cerevisiae deletion strains, locus YOR144C, strain elg1, stronger effect = lower value
[82] = S. cerevisiae deletion strains, locus YOR184W, strain ser1, stronger effect = lower value
[83] = S. cerevisiae deletion strains, locus YOR316C, strain cot1, stronger effect = lower value
[84] = S. cerevisiae deletion strains, locus YPL055C, strain LGE1, stronger effect = lower value
[85] = S. cerevisiae deletion strains, locus YPL241C, strain CIN2, stronger effect = lower value
[86] = S. cerevisiae deletion strains, locus YPR119W, strain clb2, stronger effect = lower value
[87] = S. cerevisiae deletion strains, locus YPR141C, strain kar3, stronger effect = lower value
[88] = S. cerevisiae deletion strains, locus YPR163C, strain tif3, stronger effect = lower value
[89] = S. cerevisiae deletion strains, locus YPR167C, strain met16, stronger effect = lower value
[90] = S. cerevisiae deletion strains, strain wtn01, stronger effect = lower value
[91] = S. cerevisiae strains, strain wild type, stronger effect = lower value

Measured: normalized growth

C=C1C(C)C2C(Cc3ccccc3)NC(=O)C23OC(=O)/C=C/C(=O)CCCC(C)C/C=C/C3C1O (configuration not stated)
active: [15] 0.908 | [26] 0.609 | [28] 0.652 | [52] 0.597 | [64] 0.586 | [71] 0.896 | [72] 0.841 | [88] 0.884
inactive: [1] 0.981 | [2] 0.956 | [3] 1.01 | [4] 1.01 | [5] 0.952 | [6] 0.987 | [7] 1.01 | [8] 0.984 | [9] 1.02 | [10] 0.994 | [11] 1 | [12] 0.985 | [13] 0.912 | [14] 0.958 | [16] 0.998 | [17] 1.01 | [18] 1.01 | [19] 0.995 | [20] 0.974 | [21] 0.99 | [22] 0.998 | [23] 0.973 | [24] 0.864 | [25] 0.99 | [27] 0.966 | [29] 1.01 | [30] 1 | [31] 0.972 | [32] 1.01 | [33] 0.988 | [34] 0.815 | [35] 0.99 | [36] 1.01 | [37] 1.01 | [38] 1 | [39] 1.01 | [40] 1.01 | [41] 0.975 | [42] 1.03 | [43] 1.02 | [44] 0.993 | [45] 0.977 | [46] 0.977 | [47] 1 | [48] 0.935 | [49] 0.893 | [50] 1.01 | [51] 1.01 | [53] 1.03 | [54] 0.988 | [55] 0.805 | [56] 1.02 | [57] 0.94 | [58] 1 | [59] 1.01 | [60] 1.01 | [61] 1.01 | [62] 0.986 | [63] 1 | [65] 0.975 | [66] 0.973 | [67] 0.989 | [68] 1.02 | [69] 1.01 | [70] 0.96 | [73] 1.01 | [74] 1.01 | [75] 0.79 | [76] 0.448 | [77] 1 | [78] 0.996 | [79] 1 | [80] 0.991 | [81] 1 | [82] 0.992 | [83] 1.01 | [84] 0.97 | [85] 1 | [86] 1 | [87] 1.01 | [89] 1.01 | [90] 0.983 | [91] 0.966

C=C1C(C)C2C(Cc3ccccc3)NC(=O)C23OC(=O)/C=C/C(O)CCCC(C)C/C=C/C3C1O (configuration not stated)
inactive: [1] 1.01 | [2] 1.01 | [3] 1 | [4] 0.997 | [5] 1.02 | [6] 1.04 | [7] 1.01 | [8] 1.01 | [9] 1 | [10] 1 | [11] 0.995 | [12] 1.01 | [13] 0.998 | [14] 1 | [15] 1 | [16] 0.996 | [17] 1 | [18] 0.997 | [19] 0.993 | [20] 1.01 | [21] 1 | [22] 0.988 | [23] 0.997 | [24] 1.02 | [25] 0.999 | [26] 1.03 | [27] 1 | [28] 1 | [29] 0.987 | [30] 1.01 | [31] 0.998 | [32] 1 | [33] 1.02 | [34] 1.06 | [35] 0.984 | [36] 0.998 | [37] 1 | [38] 1 | [39] 0.998 | [40] 1.01 | [41] 1.01 | [42] 0.996 | [43] 1.01 | [44] 1 | [45] 0.999 | [46] 0.999 | [47] 1.01 | [48] 0.994 | [49] 1.01 | [50] 1 | [51] 1.01 | [52] 1.02 | [53] 1 | [54] 1.01 | [55] 1.02 | [56] 1.01 | [57] 0.995 | [58] 1 | [59] 1 | [60] 0.997 | [61] 0.992 | [62] 1 | [63] 1.01 | [64] 1.02 | [65] 1.01 | [66] 1.01 | [67] 1.02 | [68] 0.994 | [69] 1 | [70] 0.998 | [71] 0.995 | [72] 1.01 | [73] 1.01 | [74] 1.01 | [75] 1.03 | [76] 0.948 | [77] 0.997 | [78] 1 | [79] 1 | [80] 0.999 | [81] 1 | [82] 1.03 | [83] 1 | [84] 1.03 | [85] 1.01 | [86] 0.999 | [87] 1 | [88] 1 | [89] 0.999 | [90] 0.995 | [91] 1.01
